# Reference: PubChem BioAssay AID2716 (Broad Institute, 2010)
# Where “and” joins values, the source holds several entries; their conditions need not be identical. Equal entries are not always repeated. Hit rate of the full screen: of about 320,000 compounds, about 3,300 (1%) were called active. What follows is part of a selection rich in actives, with near analogues and random picks from the rest. Unmarked numbers belong to inactive results.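 The calls were made as follows: active = every valid replicate shows activation above 250% relative to neutral control wells; inactive = the rest, any valid replicate at or below 250%.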
# Test: yeast Mot1-301 growth rescue at high temperature, primary screen, SUMOylation pathway inhibitor project, S. cerevisiae, ATP luminescence, 38.5C (AID 2716);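 also: OY570 slx delta 5 strain wells were the positive control but not used for scaling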
# Settings: S. cerevisiae Mot1-301 growth rescue, at 18.8 µM, active compounds read high, percent above DMSO median, 100 means doubled
row,SMILES,growth rescue
1,O=C(CCc1ccccc1)NNC(=O)c1ccc(Br)cc1,631% (active)
2,Cc1c(Br)cc(C(=O)N2CCCCCC2)c(C)c1C,15.2%
3,CO/N=C(\C(=O)N[C@@H]1C(=O)N2C(C(=O)O)=C(COC(C)=O)CS[C@H]12)c1csc(N)n1 (stereo in doubt),-1.64% and 233%
4,Cc1ccc(NC(=O)COC(=O)CN2CCCCCC2=O)c(C)c1,2.83%
5,Cc1cc(C)cc(Oc2nc3c(C)cccn3c(=O)c2/C=C(\C#N)C(=O)NC2CCS(=O)(=O)C2)c1 (stereo not drawn),-14%
6,CCOc1ccc(Cn2c(SCCCCC#N)nc3c2c(=O)n(C)c(=O)n3C)cc1OCC,395% (active)
7,COc1ccc(OC)c(NC(=O)COC(=O)Cc2ccsc2)c1,24.6%
8,CCOc1ccc(Oc2nc(C)cc(OC)n2)nn1,-10.1%
9,Cc1cc(C(=O)N/N=C\C(Br)=C\c2ccccc2)c(C)o1,558% (active)
10,COc1ccc(CNC(=O)COc2cccnc2[N+](=O)[O-])cc1,-4.39%
11,CCCC(=O)Nc1nc2ccc(NC(=O)c3c(F)c(F)c(OC)c(F)c3F)cc2s1,-0.657%
12,Cc1ccc(C(=O)N/C(=C\c2ccc(F)cc2)C(=O)NCCN2CCOCC2)cc1,49.4%
13,COc1cc(Cl)c(C)cc1NC(=O)CSc1nnc(CN2CCCC2)o1,50.1%
14,CCCCCc1c(C)nc(N2CCN(Cc3ccc4c(c3)OCO4)CC2)[nH]c1=O,-20.3%
15,COc1ccc(S(=O)(=O)n2cnc3ccccc32)c(C)c1,-3.94%
16,Cc1cc(C)nc(N/N=C/c2ccc([N+](=O)[O-])o2)n1,-7.8%
17,CCc1ccccc1NC(=O)CN(C)S(=O)(=O)c1ccc2c(c1)c(=O)n(C)c(=O)n2C,30%
18,O=C(OCCN1C(=O)c2ccccc2C1=O)[C@@H]1CC(O)CN1S(=O)(=O)c1ccccc1[N+](=O)[O-] (stereo partly drawn),-16.3%
19,O=C(CN1C(=O)/C(=C\c2ccc(C(F)(F)F)cc2)Sc2ccccc21)NCc1ccco1,963% (active)
20,CC1=NC2(CCCc3c2no[n+]3[O-])N(O)C1(C)C (stereo not drawn),465% (active)
21,Cc1ccc2nc(-c3ccc(Br)cc3)cn2c1,-0.961%
22,O=C(NCC1CCCO1)c1cc2c(s1)CCCC2 (stereo not drawn),-9.49%
23,CC(C)C(NC(=O)c1ccc(Cl)cc1)C(=O)O (stereo not drawn),5.56%
24,CCCCC(=O)N/N=C(\C)CC(=O)Nc1cc(Cl)ccc1OC,1520% (active)

row,SMILES,growth rescue
1,CN1C(=O)CC(c2ccccc2)C1=O (stereo not drawn),8.06%
2,COc1ccc(N2CCN(C(=O)COC(=O)c3cccc(S(=O)(=O)Nc4ccccc4OC)c3)CC2)cc1,-0.984%
3,O=C(OCC(=O)N1CCc2ccccc21)C1CCCN1S(=O)(=O)c1ccc(Cl)cc1 (stereo not drawn),4.88%
4,COc1ccc(C(=O)OCC(=O)c2ccc(C)c(S(=O)(=O)N3CCOCC3)c2)cc1OC,625% (active)
5,C=Cc1ccc(C(=O)N2CCCC(CCC(=O)N3CCN(c4ccccn4)CC3)C2)cc1 (stereo not drawn),-28.8%
6,COc1ccc(NC(=O)CSc2ccc(-c3ccco3)nn2)c(OC)c1,-3.7%
7,CN(C)C(=O)c1coc2nc3ccccc3nc12,924% (active)
8,CCN(CCn1cccn1)C(=O)CC1C(=O)NCCN1Cc1cccc(OC)c1OC (stereo not drawn),-10.6%
9,Cc1cccc(N2CCN(S(=O)(=O)c3ccc4[nH]c(=O)c(=O)[nH]c4c3)CC2C)c1 (stereo not drawn),2.34%
10,CCCCN(C(=O)c1nn(C)c(=O)c2ccccc12)c1c(N)n(CCC)c(=O)[nH]c1=O,-14.8%
11,Cc1cc(C)cc(C(=O)NC(CC(N)=O)c2ccc(N3CCC(N4CCCCC4)CC3)c([N+](=O)[O-])c2)c1 (stereo not drawn),855% (active)
12,S=C(c1ccc(-c2ccccc2)o1)N1CCCCC1,32.2%
13,NNC(=O)CNC(c1ccccc1)c1cc(Cl)ccc1NC(=O)c1ccccc1 (stereo not drawn),-0.491%
14,C/[N+]([O-])=C\c1ccc([N+](=O)[O-])o1,330% (active)
15,O=C(COc1ccc([N+](=O)[O-])cc1Cl)Nn1cnnc1,88.2%
16,O=C(NCc1ccco1)C(c1ccncc1)N(C(=O)Cn1nnc2ccccc21)c1ccccc1 (stereo not drawn),5.81%
17,O=C(Nc1ccccn1)C1CCN(S(=O)(=O)c2ccccc2)CC1,-0.505%
18,CC(C)(C)c1ccc(C(=O)NNC(=O)Cc2ccccc2)cc1,10.6%
19,COc1ccc(N(CCC(=O)NCCc2ccccc2)S(=O)(=O)c2ccc(C)cc2C)cc1,-11.2%
20,COC(=O)c1c(C)cc(O)c(C)c1O,2.55%
21,CCN1CCCC1CNC(=O)Cn1cnc2ccc(S(=O)(=O)N3CCC(C)CC3)cc2c1=O (stereo not drawn),572% (active)
22,CCOc1c(OC)cc(C2C(C#N)=C(N)Oc3n[nH]c(-c4ccncc4)c32)cc1OC (stereo not drawn),365%
23,COc1ccc(/C=N/OCc2ccccc2C#N)c(OC)c1,31.4%
24,Cc1cc(C)c(OCC(=O)N/N=C/c2ccco2)c(C)c1,568% (active)

row,SMILES,growth rescue
1,CC1CC2=C(CC1/C=N/NC(N)=S)C(C)(C)CCC2 (stereo not drawn),94.7%
2,Cc1cc(NC(=O)CSCC(=O)NC(C)c2ccccc2)no1 (stereo not drawn),4.77%
3,COc1cccc(NC(=O)CC2C(=O)NCCN2C(=S)Nc2ccc(F)cc2)c1 (stereo not drawn),3.83%
4,Cc1ccc(S(=O)(=O)N(C)C)cc1NC(=O)COC(=O)c1c(C)noc1C,358% (active)
5,CCOC(=O)c1ccc(NC(=S)N2CCN(c3ccccn3)CC2)cc1,4.51%
6,Cc1ccc(CNC(=O)COC(=O)C2CCC2)cc1,-6.16%
7,O=C(NC1CCCCC1)c1ccc2c(=O)n(CC3CCCO3)c(=O)[nH]c2c1 (stereo not drawn),2310% (active)
8,CCOc1ccc(OCC(=O)OC(C)C(=O)NC2CCCCC2C)cc1 (stereo not drawn),4.11%
9,CCOC(=O)C1CCc2nc3ccccc3c(=O)n21 (stereo not drawn),141%
10,CC(Sc1ncnc2c1cnn2-c1ccccc1)C(=O)Nc1ccc(N2CCOCC2)cc1 (stereo not drawn),-16.6%
11,COC(=O)c1ccc(COc2cc([N+](=O)[O-])cc3cccnc23)cc1,-14.7%
12,O=C(Oc1ccc(Br)cc1)c1cccnc1,1.84%
13,CC(C)NC(=O)Nc1cccc2c1O[C@@H](CN(C)S(=O)(=O)c1ccc(F)cc1)[C@@H](C)CN([C@H](C)CO)C2=O,-15.3%
14,CC(C)CCNC(=O)c1cccnc1Sc1ccccc1,2.14%
15,COc1ccc(C(C(=O)NC2CCCCC2)N(C(=O)c2snc(C(N)=O)c2N)c2ccccc2OC)cc1 (stereo not drawn),-0.518%
16,Cc1ccc(S(=O)(=O)N2CCOCC2)cc1C(=O)NCc1ccc(F)cc1,2.54%
17,COc1ccccc1-c1c(C#N)c(N)nc2c1CCC2,-0.44%
18,O=C(c1c(F)cccc1F)N1CCN(S(=O)(=O)c2ccc3c(c2)OCCO3)CC1,3.47%
19,O=C(CSc1nnc(-c2ccncc2)o1)Nc1cccc(Cl)c1,-11.5%
20,O=C(O)C1C2C=CC(C2)C1C(=O)NCc1ccccc1 (stereo not drawn),-11%
21,COc1cc(NC(=O)C2=CC(c3ccc(C)cc3)=NS(=O)(=O)N2C)cc(OC)c1OC,18.9%
22,COCCNC(=O)C(c1ccc(O)cc1)N(C(=O)CCC(=O)Nc1nccs1)c1ccc(C)cc1 (stereo not drawn),-11.3%
23,Cc1cccc(C(=O)N[C@H](C(=O)NCc2cccs2)C(C)C)c1,14.3%
24,CC(=O)c1ccc(NC(=O)CSc2nc3ccccc3c(=O)n2CCCN2CCOCC2)cc1,-18.7%

row,SMILES,growth rescue
1,COc1ccc(N(CC(=O)Nc2cccc3ccccc23)S(C)(=O)=O)c(OC)c1,9.81%
2,CC(C)(C)Oc1ccccc1Nc1nc(NCCO)nc(N2CCCC2)n1,8.32%
3,CCOC(=O)COc1ccc([N+](=O)[O-])cc1,319%
4,Cn1c(N)c(C(=O)COC(=O)c2ccccc2NCc2ccco2)c(=O)n(C)c1=O,72.4%
5,Cc1ccc(S(=O)(=O)NC(=O)N2CCCN(Cc3ccc(F)cc3)CC2)cc1,290%
6,Oc1oc(-c2ccccc2Br)nc1/C=N/c1ccccn1,15.4%
7,COCC1CCN(C(=O)CCc2nnc(C3(c4ccc(Cl)cc4)CCC3)o2)C1 (stereo not drawn),-10.9%
8,COc1ccc(-c2ccc(CCC(=O)O)n2NC(=O)c2ccc(C(C)(C)C)cc2)cc1,-8.8%
9,Cc1ccc2c(c1)C(O)(CC(=O)c1cccnc1)C(=O)N2 (stereo not drawn),1220% (active)
10,COc1ccc(Cl)cc1NC(=O)Cn1nc(-c2ccc(C)cc2)n(C)c1=S,283%
11,CC(Oc1ccccc1[N+](=O)[O-])C(=O)N/N=C/c1ccoc1 (stereo not drawn),547% (active)
12,O=C(OCC(=O)N1CCOCC1)c1ccc(N2CCOCC2)c([N+](=O)[O-])c1,15.5%
13,Cc1nc(-c2nnc(SCC(=O)Nc3cc(C(F)(F)F)cc(C(F)(F)F)c3)n2C)cs1,16.5%
14,CCOc1ccc2nc(N(CCN(C)C)C(=O)c3ccc4ccccc4c3)sc2c1,74.9%
15,Cc1nnc(SCc2cc(=O)[nH]c(N3CCN(Cc4ccccc4)CC3)n2)s1,18.3%
16,COc1cccc(/C=N/NC(=O)C(=O)N2CCCC2)c1,11%
17,COc1ccc(N2CCN(C(=O)c3ccccc3NC(=O)C3=C(C)OCCS3)CC2)cc1,46.6%
18,CC(=C/c1ccccc1)/C=N/NC(=O)c1cc(C)oc1C,2.01%
19,O=C1CC2(CCN(C(=O)COc3ccc(F)cc3)CC2)Oc2ccccc21,269% (active)
20,COc1cccc2cc(C(=O)N(C)C)c(=O)oc12,0.334%
21,Cc1ccc(-c2cc(C(F)(F)F)n3ncc(C(=O)N4CCCCC4c4cccnc4)c3n2)cc1 (stereo not drawn),-2.2%
